Experimental findings from PMC7862700, “An all-to-all approach to the identification of sequence-specific readers for epigenetic DNA modifications on cytosine” are described below.

Common to all, as to experiment: DAPPL (digital affinity profiling via proximity ligation, sequencing); 10 mM Tris-HCl pH 7.5, 50 mM NaCl, 1 mM DTT, 4% glycerol, room temperature, 30 min; GST-TFs on glutathione beads, 16-mer random dsDNA library, 0.1% formaldehyde crosslink after washing; high values mean tight binding
What all share (settings): protein: recombinant; tags: N-terminal GST; dsDNA, one strand shown

Test [1] deals with T1, ELK1 (Homo sapiens, UniProt P19419 1-428).
T1 sequence: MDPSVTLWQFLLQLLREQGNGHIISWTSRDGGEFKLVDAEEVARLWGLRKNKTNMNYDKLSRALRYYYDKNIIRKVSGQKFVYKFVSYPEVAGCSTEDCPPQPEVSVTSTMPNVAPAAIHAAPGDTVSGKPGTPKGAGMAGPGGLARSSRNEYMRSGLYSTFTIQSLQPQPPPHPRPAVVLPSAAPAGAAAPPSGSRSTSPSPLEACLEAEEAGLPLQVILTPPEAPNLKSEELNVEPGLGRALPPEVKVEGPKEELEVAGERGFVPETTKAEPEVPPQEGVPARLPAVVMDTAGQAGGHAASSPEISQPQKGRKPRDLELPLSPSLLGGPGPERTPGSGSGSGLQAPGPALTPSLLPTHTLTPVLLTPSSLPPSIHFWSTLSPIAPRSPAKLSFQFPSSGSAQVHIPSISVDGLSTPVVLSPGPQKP
A digest of the protocol: (§1)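 GST fusions of human transcription factors were expressed in yeast and captured with glutathione beads. Once given DNA barcodes and pooled alongside a tag-only sample, they were incubated for 30 min at room temperature with 200 nmole of a random double-stranded 16-mer DNA library in Tris/NaCl/DTT/glycerol buffer, then washed, crosslinked (0.1% formaldehyde), proximity-ligated, PCR-amplified and sequenced on an Illumina NextSeq500. The binding signal of each hexamer is its read frequency for a factor divided by its frequency for the tag-only sample.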

Test [2] deals with T2, GABPA (Homo sapiens, UniProt Q06546 1-454).
T2 sequence: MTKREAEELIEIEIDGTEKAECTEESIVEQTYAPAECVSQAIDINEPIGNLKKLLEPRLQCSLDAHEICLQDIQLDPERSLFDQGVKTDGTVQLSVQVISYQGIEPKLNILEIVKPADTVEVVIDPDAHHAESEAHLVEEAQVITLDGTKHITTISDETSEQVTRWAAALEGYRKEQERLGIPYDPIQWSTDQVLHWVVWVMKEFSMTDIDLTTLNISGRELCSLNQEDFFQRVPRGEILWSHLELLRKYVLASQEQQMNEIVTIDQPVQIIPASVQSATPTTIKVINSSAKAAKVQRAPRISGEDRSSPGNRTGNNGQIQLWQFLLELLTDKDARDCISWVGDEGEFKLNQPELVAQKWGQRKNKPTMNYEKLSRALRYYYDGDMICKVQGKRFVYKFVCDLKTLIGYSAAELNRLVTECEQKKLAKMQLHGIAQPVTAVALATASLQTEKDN
A digest of the protocol:
as §1

In test [3] the target is T3, ERG (Homo sapiens, UniProt P11308 1-479).
T3 sequence: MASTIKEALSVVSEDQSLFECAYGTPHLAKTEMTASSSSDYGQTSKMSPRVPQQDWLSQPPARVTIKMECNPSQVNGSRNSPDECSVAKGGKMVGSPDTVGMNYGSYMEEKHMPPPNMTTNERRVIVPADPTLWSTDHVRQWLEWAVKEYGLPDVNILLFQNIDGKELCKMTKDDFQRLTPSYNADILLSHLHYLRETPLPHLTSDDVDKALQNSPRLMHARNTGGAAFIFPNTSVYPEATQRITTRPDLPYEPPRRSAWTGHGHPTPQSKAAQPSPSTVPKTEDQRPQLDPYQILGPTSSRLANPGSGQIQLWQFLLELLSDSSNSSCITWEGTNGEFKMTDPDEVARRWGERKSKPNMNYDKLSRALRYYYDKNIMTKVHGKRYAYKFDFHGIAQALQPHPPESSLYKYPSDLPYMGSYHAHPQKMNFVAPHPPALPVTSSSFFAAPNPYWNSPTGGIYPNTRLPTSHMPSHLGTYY
A digest of the protocol:
as §1

For test [4], the target named is ELF1 (Homo sapiens, UniProt P32519 1-619). The essentials:
as §1

The target in test [5] is T4, EHF (Homo sapiens, UniProt Q9NZC4 1-300).
T4 sequence: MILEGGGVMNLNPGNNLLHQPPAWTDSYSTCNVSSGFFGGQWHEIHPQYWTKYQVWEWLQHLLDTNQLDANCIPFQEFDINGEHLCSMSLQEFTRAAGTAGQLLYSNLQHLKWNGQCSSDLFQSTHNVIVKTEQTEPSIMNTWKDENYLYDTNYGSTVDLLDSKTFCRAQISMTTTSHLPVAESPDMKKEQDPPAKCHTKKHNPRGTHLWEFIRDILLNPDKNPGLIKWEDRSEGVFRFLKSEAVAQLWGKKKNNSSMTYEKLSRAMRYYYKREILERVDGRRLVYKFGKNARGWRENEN
A digest of the protocol:
as §1

Test [6] addresses SPIB (Homo sapiens, UniProt Q01892 1-262). A digest of the protocol:
as §1

For test [7], the target named is T5, FEV (Homo sapiens, UniProt Q99581 1-238).
T5 sequence: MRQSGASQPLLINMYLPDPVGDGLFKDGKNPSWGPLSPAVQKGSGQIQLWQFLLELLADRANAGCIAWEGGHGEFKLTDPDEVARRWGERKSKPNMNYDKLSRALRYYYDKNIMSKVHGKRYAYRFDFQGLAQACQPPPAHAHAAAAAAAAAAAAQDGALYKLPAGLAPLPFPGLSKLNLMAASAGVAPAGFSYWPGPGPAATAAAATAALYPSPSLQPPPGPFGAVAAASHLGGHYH
A digest of the protocol:
as §1

The target of test [8] is ETV5 (Homo sapiens, UniProt P41161 1-510). A digest of the protocol: as §1
The target in test [9] is ELF4 (Homo sapiens, UniProt Q99607 1-663). A digest of the protocol: as §1
Test [10] concerns the target T6, ELK4 (Homo sapiens, UniProt P28324-2 1-405).
T6 sequence: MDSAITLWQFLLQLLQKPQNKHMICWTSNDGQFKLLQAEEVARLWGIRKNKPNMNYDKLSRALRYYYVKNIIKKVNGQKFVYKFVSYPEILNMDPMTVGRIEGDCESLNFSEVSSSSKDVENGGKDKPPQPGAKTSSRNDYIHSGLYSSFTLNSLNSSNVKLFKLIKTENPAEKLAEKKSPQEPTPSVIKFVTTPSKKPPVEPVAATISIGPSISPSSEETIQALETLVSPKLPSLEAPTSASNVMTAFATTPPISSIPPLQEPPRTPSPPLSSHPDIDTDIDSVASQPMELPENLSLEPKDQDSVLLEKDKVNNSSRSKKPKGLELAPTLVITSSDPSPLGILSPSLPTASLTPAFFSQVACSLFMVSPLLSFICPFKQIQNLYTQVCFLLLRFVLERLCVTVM
A digest of the protocol: as §1

Chain of ETV5 (P41161 whole entry): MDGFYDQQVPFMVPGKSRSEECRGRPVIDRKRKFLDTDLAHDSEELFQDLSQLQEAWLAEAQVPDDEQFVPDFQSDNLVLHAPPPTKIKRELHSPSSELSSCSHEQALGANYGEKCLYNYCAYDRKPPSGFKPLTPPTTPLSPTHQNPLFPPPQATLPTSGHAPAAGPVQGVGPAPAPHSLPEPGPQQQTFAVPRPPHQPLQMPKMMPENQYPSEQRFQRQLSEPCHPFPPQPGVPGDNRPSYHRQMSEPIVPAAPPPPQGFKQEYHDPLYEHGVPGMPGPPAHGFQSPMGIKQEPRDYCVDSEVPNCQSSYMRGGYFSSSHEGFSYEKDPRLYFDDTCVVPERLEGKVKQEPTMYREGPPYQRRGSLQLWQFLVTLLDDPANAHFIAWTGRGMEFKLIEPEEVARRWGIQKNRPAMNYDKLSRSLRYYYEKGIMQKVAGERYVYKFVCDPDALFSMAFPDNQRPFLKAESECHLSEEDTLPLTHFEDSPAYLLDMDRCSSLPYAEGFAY
Chain of SPIB (Q01892 whole entry): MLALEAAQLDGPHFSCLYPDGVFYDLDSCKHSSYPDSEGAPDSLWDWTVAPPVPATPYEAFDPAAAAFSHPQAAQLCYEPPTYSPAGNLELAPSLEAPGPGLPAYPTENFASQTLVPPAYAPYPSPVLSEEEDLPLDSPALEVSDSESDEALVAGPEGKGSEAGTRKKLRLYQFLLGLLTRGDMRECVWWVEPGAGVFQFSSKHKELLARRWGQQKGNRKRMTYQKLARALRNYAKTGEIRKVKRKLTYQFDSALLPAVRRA
Chain of ELF1 (P32519 whole entry): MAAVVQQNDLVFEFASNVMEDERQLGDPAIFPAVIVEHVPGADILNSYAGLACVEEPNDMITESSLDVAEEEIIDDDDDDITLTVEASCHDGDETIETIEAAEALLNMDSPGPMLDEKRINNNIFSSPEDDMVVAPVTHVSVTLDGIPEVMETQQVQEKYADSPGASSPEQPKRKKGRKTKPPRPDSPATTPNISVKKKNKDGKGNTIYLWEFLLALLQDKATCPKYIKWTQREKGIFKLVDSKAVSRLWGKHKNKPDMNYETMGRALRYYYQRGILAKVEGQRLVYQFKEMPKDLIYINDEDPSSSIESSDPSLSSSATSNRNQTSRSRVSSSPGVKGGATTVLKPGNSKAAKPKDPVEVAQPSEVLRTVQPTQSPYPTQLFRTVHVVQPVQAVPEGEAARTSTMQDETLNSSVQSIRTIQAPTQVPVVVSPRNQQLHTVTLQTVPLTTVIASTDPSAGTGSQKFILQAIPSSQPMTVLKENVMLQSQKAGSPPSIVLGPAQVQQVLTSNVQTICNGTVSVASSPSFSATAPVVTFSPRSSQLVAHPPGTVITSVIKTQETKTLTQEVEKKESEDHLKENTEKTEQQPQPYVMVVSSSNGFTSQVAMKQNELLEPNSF
Chain of ELF4 (Q99607 whole entry): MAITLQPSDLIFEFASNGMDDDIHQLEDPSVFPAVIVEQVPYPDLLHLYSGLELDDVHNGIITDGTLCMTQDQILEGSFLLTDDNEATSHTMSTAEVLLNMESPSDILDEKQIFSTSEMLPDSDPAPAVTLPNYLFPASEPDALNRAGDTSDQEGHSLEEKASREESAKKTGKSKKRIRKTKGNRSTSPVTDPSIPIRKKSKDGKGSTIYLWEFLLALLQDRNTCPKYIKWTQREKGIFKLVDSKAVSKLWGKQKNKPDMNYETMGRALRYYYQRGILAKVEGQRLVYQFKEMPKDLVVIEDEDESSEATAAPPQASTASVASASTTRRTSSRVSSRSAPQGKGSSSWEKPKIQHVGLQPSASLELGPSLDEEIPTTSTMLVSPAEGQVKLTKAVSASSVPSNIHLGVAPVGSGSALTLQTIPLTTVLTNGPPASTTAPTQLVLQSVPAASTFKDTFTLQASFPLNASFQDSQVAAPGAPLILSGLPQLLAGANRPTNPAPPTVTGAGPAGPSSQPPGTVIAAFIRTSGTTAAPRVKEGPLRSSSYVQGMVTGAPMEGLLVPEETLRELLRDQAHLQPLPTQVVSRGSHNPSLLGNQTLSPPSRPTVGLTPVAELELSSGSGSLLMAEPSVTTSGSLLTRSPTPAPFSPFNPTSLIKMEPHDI

As to GTTGAC, the binding signal in test [1] is 1.03 fold enrichment (6-mer frequency, TF over GST control); in [2], 1.19 fold enrichment (6-mer frequency, TF over GST control); in [3] it was 1.22 fold enrichment (6-mer frequency, TF over GST control); in test [4], 1.2 fold enrichment (6-mer frequency, TF over GST control); in test [5], 1.17 fold enrichment (6-mer frequency, TF over GST control); in [6], 1.22 fold enrichment (6-mer frequency, TF over GST control). Also, the binding signal in test [7] was 1.18 fold enrichment (6-mer frequency, TF over GST control); in [8], 1.01 fold enrichment (6-mer frequency, TF over GST control); in test [9], 1.15 fold enrichment (6-mer frequency, TF over GST control); in [10], 1.25 fold enrichment (6-mer frequency, TF over GST control).
